Assay results reported in PubChem BioAssay (NCATS).
Records with an inconclusive call do not appear. The source made the active and inactive calls. Calls follow the shape of the dose curve; as a rule, active = well fitted inhibition curve with a large enough effect; inconclusive = small, poorly fitted or top-dose-only effect; inactive = flat fitted curve, though single readings scatter.

Tests used:
Assay in all cases: qHTS profiling for inhibitors of Plasmodium falciparum proliferation (AID 504749); also: nearly all actives have a fitted effect of over 60% in size
CP252 = conditions: P. falciparum in erythrocytes, SYBR Green DNA, 72 h; series mostly up to 12.8 µM
How it was run: (§1)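 Fluorescence of SYBR Green-bound parasite DNA, read at 485/535 nm, served as the growth measure. Infected erythrocytes were cultured with compound 72 h; artemisinin (0.29 uM) and DMSO wells defined the normalization range.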

CP256 = conditions: P. falciparum in erythrocytes, SYBR Green DNA, 72 h; series mostly up to 28.7 µM
How it was run: as §1

CP260 = conditions: P. falciparum in erythrocytes, SYBR Green DNA, 72 h; series mostly up to 28.7 µM
How it was run: as §1

CP265 = conditions: P. falciparum in erythrocytes, SYBR Green DNA, 72 h; series mostly up to 12.8 µM
How it was run: as §1

CP266 = conditions: P. falciparum in erythrocytes, SYBR Green DNA, 72 h; series mostly up to 12.8 µM
How it was run: as §1

CP268 = conditions: P. falciparum in erythrocytes, SYBR Green DNA, 72 h; series mostly up to 28.7 µM
How it was run: as §1

CP269 = conditions: P. falciparum in erythrocytes, SYBR Green DNA, 72 h; series mostly up to 28.7 µM
How it was run: as §1

CP286 = conditions: P. falciparum in erythrocytes, SYBR Green DNA, 72 h; series mostly up to 28.7 µM
How it was run: as §1

CP291 = conditions: P. falciparum in erythrocytes, SYBR Green DNA, 72 h; series mostly up to 28.7 µM
How it was run: as §1

CP297 = conditions: P. falciparum in erythrocytes, SYBR Green DNA, 72 h; series mostly up to 28.7 µM
How it was run: as §1

CP305 = conditions: P. falciparum in erythrocytes, SYBR Green DNA, 72 h; series mostly up to 28.7 µM
How it was run: as §1

CP315 = conditions: P. falciparum in erythrocytes, SYBR Green DNA, 72 h; series mostly up to 28.7 µM
How it was run: as §1

CP325 = conditions: P. falciparum in erythrocytes, SYBR Green DNA, 72 h; series mostly up to 28.7 µM
How it was run: as §1

CP329 = conditions: P. falciparum in erythrocytes, SYBR Green DNA, 72 h; series mostly up to 28.7 µM
How it was run: as §1

DFO2036 = conditions: P. falciparum in erythrocytes, SYBR Green DNA, 72 h; series mostly up to 28.7 µM
How it was run: as §1

DIV14 = conditions: P. falciparum in erythrocytes, SYBR Green DNA, 72 h; series mostly up to 28.7 µM
How it was run: as §1

DIV17 = conditions: P. falciparum in erythrocytes, SYBR Green DNA, 72 h; series mostly up to 28.7 µM
How it was run: as §1

DIV30 = conditions: P. falciparum in erythrocytes, SYBR Green DNA, 72 h; series mostly up to 28.7 µM
How it was run: as §1

Dd2 = conditions: P. falciparum in erythrocytes, SYBR Green DNA, 72 h; series mostly up to 28.7 µM
How it was run: as §1

ECU = conditions: P. falciparum in erythrocytes, SYBR Green DNA, 72 h; series mostly up to 28.7 µM
How it was run: as §1

FAB9 = conditions: P. falciparum in erythrocytes, SYBR Green DNA, 72 h; series mostly up to 28.7 µM
How it was run: as §1

GB4 = conditions: P. falciparum in erythrocytes, SYBR Green DNA, 72 h; series mostly up to 28.7 µM
How it was run: as §1

HB3 = conditions: P. falciparum in erythrocytes, SYBR Green DNA, 72 h; series mostly up to 28.7 µM
How it was run: as §1

ICS = conditions: P. falciparum in erythrocytes, SYBR Green DNA, 72 h; series mostly up to 28.7 µM
How it was run: as §1

N140 = conditions: P. falciparum in erythrocytes, SYBR Green DNA, 72 h; series mostly up to 28.7 µM
How it was run: as §1

P93_24 = conditions: P. falciparum in erythrocytes, SYBR Green DNA, 72 h; series mostly up to 28.7 µM
How it was run: as §1

P94_40 = conditions: P. falciparum in erythrocytes, SYBR Green DNA, 72 h; series mostly up to 28.7 µM
How it was run: as §1

PAD = conditions: P. falciparum in erythrocytes, SYBR Green DNA, 72 h; series mostly up to 28.7 µM
How it was run: as §1

PC15 = conditions: P. falciparum in erythrocytes, SYBR Green DNA, 72 h; series mostly up to 28.7 µM
How it was run: as §1

PC26 = conditions: P. falciparum in erythrocytes, SYBR Green DNA, 72 h; series mostly up to 28.7 µM
How it was run: as §1

PC49 = conditions: P. falciparum in erythrocytes, SYBR Green DNA, 72 h; series mostly up to 28.7 µM
How it was run: as §1

SC27B = conditions: P. falciparum in erythrocytes, SYBR Green DNA, 72 h; series mostly up to 28.7 µM
How it was run: as §1

TAB109 = conditions: P. falciparum in erythrocytes, SYBR Green DNA, 72 h; series mostly up to 12.8 µM
How it was run: as §1

TAB113 = conditions: P. falciparum in erythrocytes, SYBR Green DNA, 72 h; series mostly up to 28.7 µM
How it was run: as §1

TAB165 = conditions: P. falciparum in erythrocytes, SYBR Green DNA, 72 h; series mostly up to 28.7 µM
How it was run: as §1

W2 = conditions: P. falciparum in erythrocytes, SYBR Green DNA, 72 h; series mostly up to 12.8 µM
How it was run: as §1

Measured: Potency
Potency is read from the fitted curve at half-maximal effect.

CO[C@@H](COC(N)=O)C1=C(N2CC2)C(=O)C(C)=C(N2CC2)C1=O
active: CP252 794 nM | CP256 1410 nM | CP260 1000 nM | CP265 708 nM | CP266 3790 nM | CP268 3010 nM | CP269 953 nM | CP286 1120 nM | CP291 1350 nM | CP297 1690 nM | CP305 1900 nM | CP315 3380 nM | CP325 3010 nM | CP329 1510 nM | DFO2036 794 nM | DIV14 1510 nM | DIV17 1900 nM | DIV30 3010 nM | Dd2 891 nM | ECU 2000 nM | FAB9 7940 nM | GB4 1510 nM | HB3 2000 nM | ICS 1000 nM | N140 1260 nM | P93_24 1120 nM | P94_40 1120 nM | PAD 1260 nM | PC15 2820 nM | PC26 1900 nM | SC27B 1260 nM | TAB109 1120 nM | TAB113 1260 nM | TAB165 708 nM | W2 301 nM
inactive: PC49
